From PubChem BioAssay (EPA / NIEHS)
Results filed as inconclusive are left out. Calls of active or inactive are those of the source. Rule for the calls, unless noted: active = hit-call score of the fitted dose curve at least 0.9, where 1 is the maximum; inconclusive = response in the unintended direction; inactive = score below 0.9.

Tests used:
[1] = ATG_TAL_CIS: Attagene CIS-FACTORIAL HepG2 Assay for human TAL Basal Promoter (AID 2282966; active = hit-call score of the fitted dose curve at least 0.9, where 1 is the maximum; inactive = score below 0.9;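 note: background control endpoint measuring basal TAL promoter reporter mRNA not a specific factor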); conditions: HepG2 Attagene cis-factorial TAL promoter reporter; actives raise or lower the signal
How it was run: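 Background-control endpoint: basal TAL promoter reporter transcripts in transiently transfected HepG2, measured 24 h after dosing. Read-out by RT-PCR with fluorescent primer extension and capillary electrophoresis; gain or loss of signal fitted relative to DMSO.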

[2] = ATG_TGFb_CIS: Attagene CIS-FACTORIAL HepG2 Assay for human Transforming Growth Factor (TGF) (AID 2282967; active = hit-call score of the fitted dose curve at least 0.9, where 1 is the maximum; inactive = score below 0.9); conditions: HepG2 Attagene CIS TGFb reporter, mRNA transcription; actives raise or lower the signal
How it was run: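 Cells were dosed for 24 hours, after which total RNA was reverse-transcribed and reporter sequences amplified, labeled and sized by capillary electrophoresis. Activity was fitted in both directions against DMSO.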

[3] = ATG_VDRE_CIS: Attagene CIS-FACTORIAL HepG2 Assay for human Vitamin D Receptor Element (VDRE) (AID 2282968; active = hit-call score of the fitted dose curve at least 0.9, where 1 is the maximum; inactive = score below 0.9); conditions: HepG2 VDRE cis-reporter transcription, actives raise or lower the signal
How it was run: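 Transient MRTU transfection of HepG2, 24 h compound exposure. Readout: reporter transcripts via RT-PCR and capillary electrophoresis, fluorescence. Bidirectional fit vs DMSO.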

[4] = biological target: Nuclear receptor subfamily 1 group I member 3 (Homo sapiens) (UniProt Q14994); assay: ATG_CAR_TRANS: Attagene TRANS-FACTORIAL HepG2 Assay for human Constitutive Androstane Receptor (CAR) (AID 2282969); conditions: HepG2 Attagene TRANS-FACTORIAL CAR reporter;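 note: activators raise reporter mRNA above DMSO so AC50 marks induction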
How it was run: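 Transiently transfected HepG2, multiplex TRANS reporters (CAR-Gal4 chimera driving GAL4-UAS reporter). 24 h dosing. Readout: reporter transcript by RT-PCR + capillary electrophoresis, fluorescence intensity; positive direction vs DMSO.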

[5] = biological target: X-box-binding protein 1 (Homo sapiens) (UniProt P17861); assay: ATG_Xbp1_CIS: Attagene CIS-FACTORIAL HepG2 Assay for human X-box Binding Protein 1 (XBP1) (AID 2282972; active = hit-call score of the fitted dose curve at least 0.9, where 1 is the maximum; inactive = score below 0.9); conditions: HepG2 XBP1 cis-element reporter, Attagene multiplex; actives raise or lower the signal
How it was run: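 Human hepatoma HepG2, cis-element reporter system, 24 h treatment; mRNA quantified by RT-PCR/CE fluorescence; fit relative to DMSO.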

[6] = ATG_M_19_TRANS: Attagene TRANS-FACTORIAL HepG2 Assay for M19 Transcription Factor (Internal Marker) (AID 2282974); conditions: HepG2 Attagene TRANS-FACTORIAL M19 internal marker reporter
How it was run: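 Using RT-PCR and capillary electrophoresis, reporter mRNA from transiently transfected human HepG2 cells was quantified following 24 h exposure; activity was fitted in the positive direction against DMSO.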

[7] = ATG_GAL4_TRANS: Attagene TRANS-FACTORIAL HepG2 Assay for GAL4 (Internal Marker) (AID 2282976); conditions: HepG2 Attagene TRANS GAL4 internal marker reporter
How it was run: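 In transfected human HepG2 liver cells dosed 24 h, GAL4 reporter mRNA serves as a baseline marker. Detection by RT-PCR with fluorescent capillary electrophoresis, activity fitted upward relative to DMSO.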

[8] = biological target: Hepatocyte nuclear factor 4-alpha (Homo sapiens) (UniProt P41235); assay: ATG_HNF4a_TRANS: Attagene TRANS-FACTORIAL HepG2 Assay for human Hepatocyte Nuclear Factor 4 alpha (HNF4a) (AID 2282982); conditions: HepG2 HNF4a transactivation reporter, mRNA readout
How it was run: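 Transient MRTU transfection of HepG2, 24 h dosing. Readout: reporter mRNA via RT-PCR + capillary electrophoresis, fluorescence; activity fit upward relative to DMSO control.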

[9] = biological target: Transcriptional activator Myb (Homo sapiens) (UniProt P10242); assay: ATG_Myb_CIS: Attagene CIS-FACTORIAL HepG2 Assay for human Myeloblastosis (Myb) Proto-Oncogene Transcription Factor (AID 2282986; active = hit-call score of the fitted dose curve at least 0.9, where 1 is the maximum; inactive = score below 0.9); conditions: HepG2 Attagene CIS-FACTORIAL Myb reporter transcription; actives raise or lower the signal
How it was run: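 In this HepG2 transient-transfection format, cis-regulated reporter mRNA is quantified 24 h post-dosing by RT-PCR with capillary electrophoresis, fitted bidirectionally to DMSO baseline.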

[10] = biological target: Nuclear respiratory factor 1 (Homo sapiens) (UniProt Q16656); assay: ATG_NRF1_CIS: Attagene CIS-FACTORIAL HepG2 Assay for human Nuclear Respiratory Factor 1 (NRF1) Orphan Gene (AID 2282987; active = hit-call score of the fitted dose curve at least 0.9, where 1 is the maximum; inactive = score below 0.9); conditions: HepG2 NRF1 cis-element reporter, Attagene multiplex; actives raise or lower the signal
How it was run: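 Using DMSO as baseline, gain- or loss-of-signal was fitted for reporter mRNA levels in HepG2 cells transiently transfected with cis-regulated reporter units. Samples were taken 24 h after dosing and read by RT-PCR with capillary electrophoresis.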

[11] = biological target: Glucocorticoid receptor (Homo sapiens) (UniProt P04150); assay: ATG_GR_TRANS: Attagene TRANS-FACTORIAL HepG2 Assay for human Glucocorticoid Receptor (GR) (AID 2282978); conditions: HepG2 Attagene TRANS GR reporter, mRNA transcription;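 note: activators score as hits since higher reporter transcript over DMSO is fitted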
How it was run: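 Exogenous NR-GAL4 fusion activity was assessed through induced GAL4-UAS reporter transcripts in transfected human HepG2 cells, quantified after 24 h by RT-PCR and fluorescent capillary electrophoresis with DMSO as baseline.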

[12] = biological target: Oxysterols receptor LXR-beta (Homo sapiens) (UniProt P55055); assay: ATG_LXRb_TRANS: Attagene TRANS-FACTORIAL HepG2 Assay for human Liver X Receptor beta (LXRb) (AID 2282981); conditions: HepG2 Attagene TRANS GAL4-LXRb reporter, mRNA
How it was run: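 Readout: fluorescent reporter mRNA fragments resolved by capillary electrophoresis after RT-PCR. System: transiently transfected human HepG2, exogenous LXRb-Gal4 chimera driving GAL4-UAS reporter, 24 h dosing. Activity fitted upward against DMSO baseline.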

[13] = ATG_M_32_TRANS: Attagene TRANS-FACTORIAL HepG2 Assay for M32 Transcription Factor (Internal Marker) (AID 2282984); conditions: HepG2 Attagene TRANS M32 internal marker reporter
How it was run: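 Read-out: fluorescent reporter cDNA fragments resolved by capillary electrophoresis after RT-PCR of total RNA. Transfected HepG2 cells were exposed to chemical for 24 h. Activity scored in the positive direction relative to DMSO.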

[14] = biological target: Nuclear receptor subfamily 4 group A member 2 (Homo sapiens) (UniProt P43354); assay: ATG_NURR1_TRANS: Attagene TRANS-FACTORIAL HepG2 Assay for human Nuclear Receptor Related Protein 1 (NURR1) (AID 2282985); conditions: HepG2 Attagene TRANS reporter, mRNA readout
How it was run: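 Read-out: reporter mRNA induction by RT-PCR plus capillary electrophoresis with fluorescence detection, after 24 h dosing of transfected HepG2 cells. Exogenous NR-Gal4 chimera activity drives GAL4-UAS reporter; activity fitted upward versus DMSO.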

[15] = ATG_M_06_TRANS: Attagene TRANS-FACTORIAL HepG2 Assay for M06 Transcription Factor (Internal Marker) (AID 2282983); conditions: HepG2 Attagene TRANS M06 internal marker reporter
How it was run: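 Background-control reporter readout: after 24 h chemical exposure of transiently transfected HepG2 (GAL4-UAS reporter units), mRNA quantified by RT-PCR with fluorescent labeling and capillary electrophoresis. Gain-of-signal fitting against DMSO baseline.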

[16] = biological target: Estrogen-related receptor gamma (Homo sapiens) (UniProt P62508); assay: ATG_ERRg_TRANS: Attagene TRANS-FACTORIAL HepG2 Assay for human Estrogen-Related Receptor gamma (ERRg) (AID 2282977); conditions: HepG2 Attagene TRANS reporter, ERRg transactivation;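 note: hits increase reporter signal over DMSO so potencies reflect activators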
How it was run: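 Exogenous NR-Gal4 chimera activity was assessed in HepG2 cells bearing transfected GAL4-UAS reporters. After 24 h dosing, total RNA underwent RT-PCR, fluorescent primer extension and HpaI digestion before capillary electrophoresis, with gain of signal scored against DMSO.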

[17] = biological target: Bile acid receptor (Homo sapiens) (UniProt Q96RI1); assay: ATG_FXR_TRANS: Attagene TRANS-FACTORIAL HepG2 Assay for Farnesoid X Receptor (FXR) (AID 2282979); conditions: HepG2 Attagene TRANS FXR-GAL4 reporter transcription;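 note: hits raise reporter mRNA above DMSO so AC50 marks FXR activation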
How it was run: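 Reporter transcripts from transfected HepG2 cells were measured 24 h after dosing, using RT-PCR with capillary electrophoresis of 6-FAM-labelled fragments. The read-out reflects activity of exogenous FXR-Gal4 chimera on GAL4-UAS units, with induction relative to DMSO.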

[18] = biological target: Oxysterols receptor LXR-alpha (Homo sapiens) (UniProt Q13133); assay: ATG_LXRa_TRANS: Attagene TRANS-FACTORIAL HepG2 Assay for human Liver X Receptor alpha (LXRa) (AID 2282980); conditions: HepG2 Attagene TRANS reporter, LXRa transactivation
How it was run: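 Chemical-induced reporter mRNA measured by RT-PCR with fluorescent labelling and capillary electrophoresis after 24 h dosing of transiently transfected HepG2 cells expressing exogenous NR-Gal4 chimeras; increases scored against DMSO baseline.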

Sequence of Nuclear receptor subfamily 4 group A member 2 (Homo sapiens) (P43354 whole entry, looked up, the tested form may be a part): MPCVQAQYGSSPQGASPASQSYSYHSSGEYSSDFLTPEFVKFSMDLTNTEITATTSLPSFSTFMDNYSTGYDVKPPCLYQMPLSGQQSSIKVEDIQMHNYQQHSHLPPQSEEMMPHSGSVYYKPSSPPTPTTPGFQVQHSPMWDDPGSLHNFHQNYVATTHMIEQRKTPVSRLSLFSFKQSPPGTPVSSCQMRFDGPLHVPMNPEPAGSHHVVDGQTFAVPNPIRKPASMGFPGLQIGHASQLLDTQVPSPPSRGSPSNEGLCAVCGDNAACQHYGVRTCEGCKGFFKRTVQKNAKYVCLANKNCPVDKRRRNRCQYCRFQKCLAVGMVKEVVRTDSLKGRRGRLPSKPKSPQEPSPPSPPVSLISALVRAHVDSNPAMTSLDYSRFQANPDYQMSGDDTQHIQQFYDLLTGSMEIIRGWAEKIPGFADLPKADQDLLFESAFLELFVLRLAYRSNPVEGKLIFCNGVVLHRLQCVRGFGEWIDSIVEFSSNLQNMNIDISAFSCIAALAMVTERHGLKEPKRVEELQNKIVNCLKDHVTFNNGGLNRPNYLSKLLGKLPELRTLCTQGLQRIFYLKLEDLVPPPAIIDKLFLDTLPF
Sequence of Bile acid receptor (Homo sapiens) (Q96RI1 whole entry, looked up, the tested form may be a part): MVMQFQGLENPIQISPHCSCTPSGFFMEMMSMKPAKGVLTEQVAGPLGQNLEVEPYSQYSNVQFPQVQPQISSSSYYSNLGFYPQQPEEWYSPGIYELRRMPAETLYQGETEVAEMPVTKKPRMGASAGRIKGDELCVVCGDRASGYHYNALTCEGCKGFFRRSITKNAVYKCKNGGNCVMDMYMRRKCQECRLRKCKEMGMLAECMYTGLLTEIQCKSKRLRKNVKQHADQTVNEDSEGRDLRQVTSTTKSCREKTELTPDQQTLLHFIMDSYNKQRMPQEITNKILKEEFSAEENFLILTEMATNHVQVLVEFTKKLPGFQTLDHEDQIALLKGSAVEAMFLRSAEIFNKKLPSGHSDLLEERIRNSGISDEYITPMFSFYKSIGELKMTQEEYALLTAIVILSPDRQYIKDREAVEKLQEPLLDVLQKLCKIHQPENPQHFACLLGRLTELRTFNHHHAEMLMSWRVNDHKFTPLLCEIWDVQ
Sequence of Glucocorticoid receptor (Homo sapiens) (P04150 whole entry, looked up, the tested form may be a part): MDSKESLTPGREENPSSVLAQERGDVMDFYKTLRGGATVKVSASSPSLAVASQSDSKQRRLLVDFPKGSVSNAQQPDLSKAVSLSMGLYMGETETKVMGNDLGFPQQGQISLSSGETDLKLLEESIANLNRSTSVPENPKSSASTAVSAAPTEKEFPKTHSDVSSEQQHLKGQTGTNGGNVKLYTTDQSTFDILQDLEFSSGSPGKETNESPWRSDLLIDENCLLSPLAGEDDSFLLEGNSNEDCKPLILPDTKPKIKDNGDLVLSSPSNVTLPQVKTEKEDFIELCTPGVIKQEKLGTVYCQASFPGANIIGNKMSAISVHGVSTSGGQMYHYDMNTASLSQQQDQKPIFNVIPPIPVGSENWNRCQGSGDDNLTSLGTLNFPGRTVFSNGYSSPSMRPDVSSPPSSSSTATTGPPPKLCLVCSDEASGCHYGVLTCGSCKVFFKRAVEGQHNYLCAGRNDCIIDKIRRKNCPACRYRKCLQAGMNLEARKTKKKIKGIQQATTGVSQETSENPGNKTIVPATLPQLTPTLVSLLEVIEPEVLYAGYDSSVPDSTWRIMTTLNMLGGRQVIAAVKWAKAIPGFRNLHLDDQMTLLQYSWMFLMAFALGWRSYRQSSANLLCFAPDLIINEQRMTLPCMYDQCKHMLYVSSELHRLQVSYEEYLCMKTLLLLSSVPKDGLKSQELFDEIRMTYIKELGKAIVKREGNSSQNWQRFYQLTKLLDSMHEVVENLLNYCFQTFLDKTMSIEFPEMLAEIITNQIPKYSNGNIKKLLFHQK
Sequence of Hepatocyte nuclear factor 4-alpha (Homo sapiens) (P41235 whole entry, looked up): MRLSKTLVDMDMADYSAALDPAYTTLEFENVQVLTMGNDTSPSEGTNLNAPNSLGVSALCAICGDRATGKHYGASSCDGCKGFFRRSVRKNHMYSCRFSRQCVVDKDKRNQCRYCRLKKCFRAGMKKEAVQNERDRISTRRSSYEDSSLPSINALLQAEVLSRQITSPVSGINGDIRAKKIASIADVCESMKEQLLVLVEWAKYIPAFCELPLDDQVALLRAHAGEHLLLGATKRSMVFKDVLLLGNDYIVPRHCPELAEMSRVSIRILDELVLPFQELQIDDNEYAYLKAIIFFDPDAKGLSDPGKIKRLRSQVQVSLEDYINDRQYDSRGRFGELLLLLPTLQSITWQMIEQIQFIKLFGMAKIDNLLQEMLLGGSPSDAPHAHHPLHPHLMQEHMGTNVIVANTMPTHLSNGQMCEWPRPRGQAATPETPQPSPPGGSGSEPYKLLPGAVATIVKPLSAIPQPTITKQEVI
Sequence of Oxysterols receptor LXR-alpha (Homo sapiens) (Q13133 whole entry, looked up, the tested form may be a part): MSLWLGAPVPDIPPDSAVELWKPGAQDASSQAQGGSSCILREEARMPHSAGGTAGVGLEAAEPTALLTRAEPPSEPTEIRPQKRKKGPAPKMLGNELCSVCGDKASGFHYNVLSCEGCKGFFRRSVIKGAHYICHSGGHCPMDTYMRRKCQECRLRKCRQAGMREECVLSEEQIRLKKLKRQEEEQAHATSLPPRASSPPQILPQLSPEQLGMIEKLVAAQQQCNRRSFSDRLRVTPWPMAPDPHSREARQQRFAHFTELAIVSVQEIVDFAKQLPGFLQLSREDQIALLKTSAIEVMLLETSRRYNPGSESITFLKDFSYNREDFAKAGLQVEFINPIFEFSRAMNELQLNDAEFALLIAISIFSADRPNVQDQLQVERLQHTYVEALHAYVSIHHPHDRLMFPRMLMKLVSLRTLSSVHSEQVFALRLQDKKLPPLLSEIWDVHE
Sequence of Oxysterols receptor LXR-beta (Homo sapiens) (P55055 whole entry, looked up, the tested form may be a part): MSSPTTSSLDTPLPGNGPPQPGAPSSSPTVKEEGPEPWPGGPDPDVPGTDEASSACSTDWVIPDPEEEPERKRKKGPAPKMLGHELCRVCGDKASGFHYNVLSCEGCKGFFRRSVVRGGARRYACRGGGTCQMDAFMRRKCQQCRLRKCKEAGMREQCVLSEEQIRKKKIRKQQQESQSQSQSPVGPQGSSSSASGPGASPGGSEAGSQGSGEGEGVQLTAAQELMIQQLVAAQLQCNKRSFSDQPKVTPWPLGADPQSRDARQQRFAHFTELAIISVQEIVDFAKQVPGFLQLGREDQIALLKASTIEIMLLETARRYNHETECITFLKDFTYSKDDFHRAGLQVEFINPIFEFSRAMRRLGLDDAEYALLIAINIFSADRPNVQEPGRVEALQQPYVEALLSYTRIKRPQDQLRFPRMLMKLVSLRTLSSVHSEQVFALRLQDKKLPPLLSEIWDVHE
Sequence of Nuclear receptor subfamily 1 group I member 3 (Homo sapiens) (Q14994 whole entry, looked up, the tested form may be a part): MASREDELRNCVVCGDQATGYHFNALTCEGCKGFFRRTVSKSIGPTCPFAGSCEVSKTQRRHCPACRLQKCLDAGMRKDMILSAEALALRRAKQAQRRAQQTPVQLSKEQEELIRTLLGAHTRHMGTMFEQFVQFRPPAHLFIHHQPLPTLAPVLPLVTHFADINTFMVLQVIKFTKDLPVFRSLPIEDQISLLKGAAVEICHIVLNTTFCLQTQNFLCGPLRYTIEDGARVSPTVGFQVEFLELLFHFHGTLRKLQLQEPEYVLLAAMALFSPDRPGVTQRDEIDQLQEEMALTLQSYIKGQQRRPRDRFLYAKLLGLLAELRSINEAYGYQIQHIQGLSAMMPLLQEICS
Sequence of Nuclear respiratory factor 1 (Homo sapiens) (Q16656 whole entry, looked up): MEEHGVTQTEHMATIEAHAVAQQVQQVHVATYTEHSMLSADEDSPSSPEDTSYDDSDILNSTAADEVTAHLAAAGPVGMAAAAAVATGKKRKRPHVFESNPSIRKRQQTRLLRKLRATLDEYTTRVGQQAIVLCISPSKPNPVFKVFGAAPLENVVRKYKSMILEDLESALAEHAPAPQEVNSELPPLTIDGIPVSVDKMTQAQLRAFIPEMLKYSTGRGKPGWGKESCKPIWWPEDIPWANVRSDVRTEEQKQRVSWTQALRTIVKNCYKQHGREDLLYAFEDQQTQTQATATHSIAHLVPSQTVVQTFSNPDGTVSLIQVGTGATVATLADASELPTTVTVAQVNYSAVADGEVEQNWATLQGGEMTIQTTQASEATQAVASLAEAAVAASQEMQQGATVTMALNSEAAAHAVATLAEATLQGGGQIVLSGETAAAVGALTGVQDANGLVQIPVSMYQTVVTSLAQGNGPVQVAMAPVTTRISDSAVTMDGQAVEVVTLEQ
Sequence of X-box-binding protein 1 (Homo sapiens) (P17861 whole entry, looked up): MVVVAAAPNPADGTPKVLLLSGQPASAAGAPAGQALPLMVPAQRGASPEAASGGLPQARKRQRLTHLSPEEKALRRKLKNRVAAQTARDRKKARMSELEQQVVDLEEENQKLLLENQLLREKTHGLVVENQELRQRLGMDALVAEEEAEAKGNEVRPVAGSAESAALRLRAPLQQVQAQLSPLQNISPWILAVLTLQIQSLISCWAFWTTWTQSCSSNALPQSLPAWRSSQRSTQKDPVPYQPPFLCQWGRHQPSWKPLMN
Sequence of Transcriptional activator Myb (Homo sapiens) (P10242 whole entry, looked up): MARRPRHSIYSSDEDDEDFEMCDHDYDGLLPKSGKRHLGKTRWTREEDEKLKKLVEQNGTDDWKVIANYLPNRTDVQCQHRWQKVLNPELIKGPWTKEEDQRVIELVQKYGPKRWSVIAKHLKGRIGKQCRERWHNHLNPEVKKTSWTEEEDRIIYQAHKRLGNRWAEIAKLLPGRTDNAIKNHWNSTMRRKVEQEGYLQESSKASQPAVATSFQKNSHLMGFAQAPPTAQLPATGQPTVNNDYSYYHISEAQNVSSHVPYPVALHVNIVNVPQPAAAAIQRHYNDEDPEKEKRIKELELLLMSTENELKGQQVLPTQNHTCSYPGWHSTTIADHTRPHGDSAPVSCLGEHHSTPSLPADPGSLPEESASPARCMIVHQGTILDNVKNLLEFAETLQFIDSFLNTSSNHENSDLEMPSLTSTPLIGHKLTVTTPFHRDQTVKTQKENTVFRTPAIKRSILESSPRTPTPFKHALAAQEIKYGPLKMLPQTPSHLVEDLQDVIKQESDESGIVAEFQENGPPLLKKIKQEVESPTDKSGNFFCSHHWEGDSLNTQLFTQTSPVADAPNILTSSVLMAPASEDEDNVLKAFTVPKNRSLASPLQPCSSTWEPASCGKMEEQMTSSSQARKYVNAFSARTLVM

With `OC[C@H]1O[C@@H]2O[C@H]3[C@H](O)[C@@H](O)[C@@H](O[C@H]4[C@H](O)[C@@H](O)[C@@H](O[C@H]5[C@H](O)[C@@H](O)[C@@H](O[C@H]6[C@H](O)[C@@H](O)[C@@H](O[C@H]7[C@H](O)[C@@H](O)[C@@H](O[C@H]8[C@H](O)[C@@H](O)[C@@H](O[C@H]9[C@H](O)[C@@H](O)[C@@H](O[C@H]1[C@H](O)[C@H]2O)O[C@@H]9CO)O[C@@H]8CO)O[C@@H]7CO)O[C@@H]6CO)O[C@@H]5CO)O[C@@H]4CO)O[C@@H]3CO` the outcome [1] was “inactive”, the outcome [2] was “inactive” and the outcome [3] was “inactive”. The outcome [4] was “inactive”, the outcome [5] was “inactive” and the outcome [6] was “inactive”. The outcome [7] was “inactive”, the outcome [8] was “inactive” and the outcome [9] was “inactive”. For the same compound, the outcome [10] was “inactive”.
With `c1ccc(Oc2ccccc2)cc1` the outcome [1] was “inactive”, the outcome [2] was “inactive” and the outcome [3] was “inactive”. The outcome [4] was “inactive”, the outcome [5] was “inactive” and the outcome [6] was “inactive”. The outcome [11] was “inactive”, the outcome [12] was “inactive” and the outcome [8] was “inactive”. The outcome [13] was “inactive”, the outcome [14] was “inactive” and the outcome [9] was “inactive”. The outcome [10] was “inactive”.
For `CCCOC(=O)c1c(Cl)c(Cl)c(Cl)c(Cl)c1C(=O)OCCC`, the outcome [1] was “inactive”, the outcome [2] was “inactive” and the outcome [3] was “inactive”. For the same compound, the outcome [4] was “inactive”, the AC50 [5] was 130 µM (active) and the outcome [6] was “inactive”. The outcome [15] was “inactive”, the outcome [13] was “inactive” and the outcome [14] was “inactive”. For the same compound, the outcome [9] was “inactive” and the AC50 [10] was 146 µM (active).
With `CC(C)(C)C1=CC(=O)C(C(C)(C)C)=CC1=O` the outcome [1] was “inactive”, the outcome [2] was “inactive” and the AC50 [3] was 19.7 µM (active). For the same compound, the AC50 [4] was 20.1 µM (active), the outcome [5] was “inactive” and the outcome [16] was “inactive”. For the same compound, the outcome [17] was “inactive”, the outcome [18] was “inactive” and the outcome [12] was “inactive”. For the same compound, the outcome [15] was “inactive”, the AC50 [14] was 74 µM (active) and the outcome [9] was “inactive”. The outcome [10] was “inactive”.
For `C=CC(=O)OCCCC`, the outcome [1] was “inactive”, the outcome [2] was “inactive” and the outcome [3] was “inactive”. The outcome [4] was “inactive”, the outcome [5] was “inactive” and the outcome [6] was “inactive”. For the same compound, the outcome [18] was “inactive”, the outcome [12] was “inactive” and the outcome [13] was “inactive”. For the same compound, the outcome [9] was “inactive” and the outcome [10] was “inactive”.
With `C=CCOC(=O)CCCCCC` the outcome [1] was “inactive”, the AC50 [2] was 0.0799 µM (active) and the outcome [3] was “inactive”. The outcome [4] was “inactive”, the outcome [5] was “inactive” and the outcome [6] was “inactive”. For the same compound, the outcome [11] was “inactive”, the outcome [8] was “inactive” and the outcome [15] was “inactive”. The outcome [13] was “inactive”, the outcome [14] was “inactive” and the outcome [9] was “inactive”.
For `C=CC(C)C#N` (configuration not stated), the outcome [1] was “inactive”, the outcome [2] was “inactive” and the outcome [3] was “inactive”. The outcome [4] was “inactive”, the outcome [5] was “inactive” and the outcome [7] was “inactive”. For the same compound, the outcome [11] was “inactive”, the outcome [17] was “inactive” and the outcome [18] was “inactive”. The outcome [15] was “inactive”, the outcome [13] was “inactive” and the outcome [14] was “inactive”. The outcome [9] was “inactive” and the outcome [10] was “inactive”.
In the case of `O=C(O)CCCCCCCCC(=O)O`, the outcome [1] is reported as “inactive”, the outcome [2] is reported as “inactive” and the outcome [3] is reported as “inactive”. For the same compound, the outcome [4] was “inactive”, the outcome [5] was “inactive” and the outcome [7] was “inactive”. For the same compound, the outcome [17] was “inactive”, the outcome [18] was “inactive” and the outcome [12] was “inactive”. For the same compound, the outcome [8] was “inactive”, the outcome [15] was “inactive” and the outcome [9] was “inactive”. The outcome [10] was “inactive”.
For `CC(O)C1CCCCC1` (configuration not stated), the outcome [1] was “inactive”, the outcome [2] was “inactive” and the outcome [3] was “inactive”. For the same compound, the outcome [4] was “inactive”, the outcome [5] was “inactive” and the outcome [7] was “inactive”. For the same compound, the outcome [16] was “inactive”, the outcome [11] was “inactive” and the outcome [18] was “inactive”. The outcome [12] was “inactive”, the outcome [15] was “inactive” and the outcome [13] was “inactive”. For the same compound, the outcome [9] was “inactive”.
For `O=C(O)c1cc(C(=O)O)cc([N+](=O)[O-])c1`, the outcome [1] was “inactive”, the outcome [2] was “inactive” and the outcome [3] was “inactive”. For the same compound, the outcome [4] was “inactive”, the outcome [5] was “inactive” and the outcome [6] was “inactive”. For the same compound, the outcome [7] was “inactive”, the outcome [18] was “inactive” and the outcome [12] was “inactive”. For the same compound, the outcome [14] was “inactive”, the outcome [9] was “inactive” and the outcome [10] was “inactive”.
